# Screen size: about 69,000 compounds; about 8,600 (12%) showed an effect of 50% or more. The sample holds strong results, similar compounds and a random draw of the others, so the mix is not that of the screen.
# Tested on: Plasmodium berghei
# Experiment: Screen against P. berghei liver stage (PbLuc), transformed with Luciferase, at 10uM
# Assay type: functional, HepG2
# Settings: tested at 10 uM
row,Compound,INHIBITION
1,CC(C)c1nsc(N2CCCOCC2)n1,61.6%
2,CCN1CC(C(=O)NCCn2cccc2)CC1=O (stereo not given),43.9%
3,COCCN1CCC(Cc2cncc(-c3ccc(C(=O)O)cc3)n2)CC1,31.6%
4,CCOC(=O)NC1CCCN(c2cncc(Br)c2)C1 (stereo not given),35.9%
5,CCn1nc(C)c2nnn(CC(=O)Nc3cccc(F)c3)c(=O)c21,15.9%
6,OC1(CN2CCCC2)COCCN(c2ncnc3[nH]cnc23)C1 (stereo not given),56.1%
7,Cc1cc(C)n(CC2CCCN2C(=O)c2ccc3c(c2)COC3)n1 (stereo not given),51.6%
8,Nc1nc(N)c2c(n1)OC1(CCCN(Cc3nccs3)CC1)C2 (stereo not given),10.25%
9,Cc1nccc(-c2cccc(-c3ccn(CC4CCNC4)n3)c2)n1 (stereo not given),47.2%
10,CS(=O)(=O)N1C[C@H]2CNC[C@@]2(C(=O)NCCOc2ccccc2)C1,18.6%
11,CS(=O)(=O)c1ccc(-c2cnc(C3CCCN3)cn2)cc1 (stereo not given),45.95%
12,O=C(NCC1CCC(c2ccnc3ncnn23)CC1)c1ccccn1 (stereo not given),-24.4%
13,CN(CCSc1nncn1CC(F)(F)F)c1ccccc1,-31.4%
14,CCOC1CCN(C(=O)NCc2ccc(CN3CCOCC3)cc2)CC1,61.8%
15,Fc1ccc(CN2CCC(c3noc(-c4cnccn4)n3)CC2)cc1F,18.3%
16,CCCn1ncc2c(C(=O)Nc3cnn(CC)c3C)cc(C3CC3)nc21,-9.98%
17,CCc1nc2c(N3CCC4(CC3)CC(=O)N(CC(C)C)C4)ncnc2o1,87.2%
18,O=c1ccc(-c2cccs2)nn1CN1CCOCC1,-1.33%
19,CNC(=O)c1cccnc1NCCOc1ccccc1,-81.6%
20,CN(C)c1nc(NCCc2ccnn2C)ncc1F,42.3%
21,COC(=O)CCC(=O)NCc1cccnc1N1CCc2ccccc2C1,-13.1%
22,Cc1cc(NC(=O)CN2CCCC2c2noc(C3CC3)n2)no1 (stereo not given),21.6%
23,CC(C)COCC1CN(Cc2ccsc2)Cc2ncn(C)c21 (stereo not given),16.4%
24,OCC1(NCc2cccc(-n3cccn3)c2)CCOCC1,43.4%

row,Compound,INHIBITION
1,Cc1c(C(=O)N2CCCC(C(=O)c3nccn3C)C2)c[nH]c(=O)c1C#N (stereo not given),25.1%
2,CCN1CCN(C(=O)CCn2cccc2)CC1,2.69%
3,CC(=O)N(C)CC(=O)Nc1cnc(-n2ccnc2)nc1,41.2%
4,CCOC(=O)c1cnn(C2CCN(C(=O)CC3CCCC3)CC2)c1N,26.1%
5,CS(=O)(=O)c1ccccc1NC(=O)N[C@@H]1c2ccccc2C[C@@H]1O,35%
6,Cc1ccc(C(=O)Nc2c(C(=O)N(C)C)nn(C)c2C)cc1,-10.6%
7,CC(C)Nc1nc2c(c(NC3CC3)n1)CCN(C1CCOCC1)CC2,23.1%
8,CCN(CC1CN(Cc2cccnc2)CCO1)c1cccnn1 (stereo not given),48.3%
9,CC(NC1(CNC(=O)OC(C)(C)C)CCOCC1)c1ccccc1 (stereo not given),36.6%
10,CNC(=O)c1cccc(CCNC(=O)N2CCc3ccccc3C2)c1,3.73%
11,Cc1nc(CN2C[C@@H]3CN(C(=O)c4ccoc4C)C[C@@H]3C2)cs1,1.48%
12,COc1cc(-c2noc(C(CC(C)C)N3CCCCC3=O)n2)ccn1 (stereo not given),34.1%
13,Cc1cccc(S(=O)(=O)N2CSCC2C(=O)NCC2CC2)c1 (stereo not given),-14.3%
14,Cc1cc(C)n(CCC(=O)N2CCC(Nc3cccnn3)CC2)n1,-16.75%
15,O=C(CCOc1ccccc1F)NC1CCCN(c2ccccn2)C1 (stereo not given),-3.71%
16,Cc1cnc(N2CCCOC(CN3CCCCC3)C2)nc1 (stereo not given),34.1%
17,Cn1cc(CN2CCC3(CCC(C(=O)NCC4CC4)C3)CC2)cn1 (stereo not given),20.1%
18,Cc1nc(-c2cc(C(=O)N3CCN(C)CC3)c3ccccn23)cn1C,52.3%
19,CCN(Cc1ccc2c(c1)OCO2)C(=O)c1cccnc1O,-35.5%
20,Fc1ccc(CN2CCO[C@H]3[C@H](Oc4ccccn4)CC[C@@H]32)cc1,61.5%
21,CCOC[C@H]1CC[C@H]2[C@H](CCN2S(=O)(=O)Cc2ccccc2)O1,12.1%
22,O=C(O)[C@@H]1CN(C2CCOCC2)C[C@H]1C1CC1,25.1%
23,CCN1CCC2(CC1)C(=O)N(c1ccc(C)nc1)CCN2CC(C)C,36.4%
24,CN(C)C(=O)C1OC2(CCN(c3ncc(F)cn3)CC2)c2ccccc21 (stereo not given),49.3%

row,Compound,INHIBITION
1,N#Cc1cccc(NC(=O)C2CCCN2c2nccs2)c1 (stereo not given),17.865%
2,CN(c1ccc(Cl)c(C(=O)NCCCN2CCOCC2)c1)S(C)(=O)=O,63.3%
3,O=C1CC(c2ccccc2F)c2c(n(C3CCCC3)[nH]c2=O)N1 (stereo not given),68.5%
4,Cc1noc(C)c1C1CCCN1C(=O)CN1CC2(CCNCC2)OC1=O (stereo not given),36.8%
5,NC(=O)C1CCN(C(=O)CCn2ccc3ccc(Br)cc32)CC1,10.6%
6,COCCN1CCCC1c1nccnc1Nc1nccs1 (stereo not given),61.9%
7,CCc1noc(CN2CCN(CCO)CC2)n1,15.8%
8,NC(=O)c1cc2c(nc1Oc1cccc(CN3CCCC3)c1F)CCC2,62.1%
9,O=C1NCCN1C1CCN(CCOc2ccccc2Cl)CC1,22.6%
10,CCOCC1CN(C(=O)C2=CCCC2)Cc2cnn(CC)c21 (stereo not given),42.6%
11,CS(=O)(=O)CCn1ccc(NC(=O)c2c(F)cccc2F)n1,46.1%
12,Cc1cc(C)nc(N2CCOC(c3cc(CCO)[nH]n3)C2)n1 (stereo not given),2.99%
13,COc1ccccc1CCNC(=O)NCC(=O)Nc1cccnc1,-21.8%
14,Cc1nn(C)c(C)c1S(=O)(=O)N1CC[C@@H]2O[C@@H](C)C[C@H]2C1,7.5%
15,Cc1ccnn1CCC(=O)N1C[C@@H]2CC[C@H]1CN(CC(=O)N(C)C)C2,55.6%
16,O=C(CCc1ccc(-n2cnnn2)cc1)Nc1nncs1,40.6%
17,CC(C)CN1CCC2(CCN(Cc3ccoc3)CC2)C1=O,50.7%
18,COc1cccc(CN2CCC(Cc3cnc(CN(C)C)cn3)CC2)c1,25.8%
19,CCOc1ccccc1OCCN(C)Cc1nccn1C,20.5%
20,O=C(C1CCOCC1)N1CCO[C@H]2[C@H](OCc3ccncc3)CC[C@@H]21,14.1%
21,CC(=O)N1CC(=O)N(c2ccsc2)CC12CCN(Cc1ccccn1)C2 (stereo not given),-2.17%
22,Cc1ccc(CNC(=O)CN2C=Nc3ccccc3S2(=O)=O)s1,22.3%

# Reference: ChEMBL document CHEMBL4513216, “Probing the Open Global Health Chemical Diversity Library for Multistage-Active Starting Points for Next-Generation Antimalarials” (ACS Infect Dis, 2020)
